# Test results taken from the supplement of paper PMC4466140.
# What was measured:
# Test in all cases: SPOT peptide array binding signal intensity (averaged, normalized) (arbitrary units (background-subtracted, floor 0; scale differs between SH3 domains)); higher = stronger binding of the SH3 domain to the peptide
# AgAbp1 = molecular target: AgAbp1
# Procedure, shortened: (§1)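 To measure binding, SH3 domains from four yeast species were fused to GST, expressed in E. coli BL21(DE3) and purified on glutathione Sepharose. Each domain was incubated at 10 μg/ml overnight at 4°C on cellulose membranes with synthetic 15-mer peptides whose cysteines were replaced by serines. Anti-GST antibody, an HRP anti-mouse secondary and luminol were used for detection, and images were quantified with Genespotter. Reported binding signal is normalized, background-subtracted spot intensity averaged over replicates, in arbitrary units that differ between domains.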
# AgBbc1 = molecular target: AgBbc1
# Procedure, shortened: as §1
# AgBem1-D1 = molecular target: AgBem1-D1
# Procedure, shortened: as §1
# AgBzz1-D1 = molecular target: AgBzz1-D1
# Procedure, shortened: as §1
# AgBzz1-D2 = molecular target: AgBzz1-D2
# Procedure, shortened: as §1
# AgCyk3 = molecular target: AgCyk3
# Procedure, shortened: as §1
# AgFus1 = molecular target: AgFus1
# Procedure, shortened: as §1
# AgHof1 = molecular target: AgHof1
# Procedure, shortened: as §1
# AgHse1 = molecular target: AgHse1
# Procedure, shortened: as §1
# AgLsb1 = molecular target: AgLsb1
# Procedure, shortened: as §1
# AgLsb4 = molecular target: AgLsb4
# Procedure, shortened: as §1
# AgMyo5 = molecular target: AgMyo5
# Procedure, shortened: as §1
# AgNbp2 = molecular target: AgNbp2
# Procedure, shortened: as §1
# AgRvs167 = molecular target: AgRvs167
# Procedure, shortened: as §1
# AgSho1 = molecular target: AgSho1
# Procedure, shortened: as §1
# AgSla1-D1-D2 = molecular target: AgSla1-D1-D2
# Procedure, shortened: as §1
# AgSla1-D3 = molecular target: AgSla1-D3
# Procedure, shortened: as §1
# CaAbp1-D1 = molecular target: CaAbp1-D1
# Procedure, shortened: as §1
# CaAbp1-D2 = molecular target: CaAbp1-D2
# Procedure, shortened: as §1
# CaBbc1 = molecular target: CaBbc1
# Procedure, shortened: as §1
# CaBem1-D1 = molecular target: CaBem1-D1
# Procedure, shortened: as §1
# CaBzz1-D1 = molecular target: CaBzz1-D1
# Procedure, shortened: as §1
# CaBzz1-D2 = molecular target: CaBzz1-D2
# Procedure, shortened: as §1
# CaCyk3 = molecular target: CaCyk3
# Procedure, shortened: as §1
# CaFus1 = molecular target: CaFus1
# Procedure, shortened: as §1
# CaHof1 = molecular target: CaHof1
# Procedure, shortened: as §1
# CaHse1 = molecular target: CaHse1
# Procedure, shortened: as §1
# CaLsb1 = molecular target: CaLsb1
# Procedure, shortened: as §1
# CaLsb4 = molecular target: CaLsb4
# Procedure, shortened: as §1
# CaMyo5 = molecular target: CaMyo5
# Procedure, shortened: as §1
# CaNbp2 = molecular target: CaNbp2
# Procedure, shortened: as §1
# CaRvs167 = molecular target: CaRvs167
# Procedure, shortened: as §1
# CaRvs167-3 = molecular target: CaRvs167-3
# Procedure, shortened: as §1
# CaSho1 = molecular target: CaSho1
# Procedure, shortened: as §1
# CaSla1-D1-D2 = molecular target: CaSla1-D1-D2
# Procedure, shortened: as §1
# CaSla1-D3 = molecular target: CaSla1-D3
# Procedure, shortened: as §1
# ScAbp1 = molecular target: ScAbp1
# Procedure, shortened: as §1
# ScBbc1 = molecular target: ScBbc1
# Procedure, shortened: as §1
# ScBem1-D1 = molecular target: ScBem1-D1
# Procedure, shortened: as §1
# ScBzz1-D1 = molecular target: ScBzz1-D1
# Procedure, shortened: as §1
# ScBzz1-D2 = molecular target: ScBzz1-D2
# Procedure, shortened: as §1
# ScCyk3 = molecular target: ScCyk3
# Procedure, shortened: as §1
# ScFus1 = molecular target: ScFus1
# Procedure, shortened: as §1
# ScHof1 = molecular target: ScHof1
# Procedure, shortened: as §1
# ScHse1 = molecular target: ScHse1
# Procedure, shortened: as §1
# ScLsb1 = molecular target: ScLsb1
# Procedure, shortened: as §1
# ScLsb2 = molecular target: ScLsb2
# Procedure, shortened: as §1
# ScLsb3 = molecular target: ScLsb3
# Procedure, shortened: as §1
# ScLsb4 = molecular target: ScLsb4
# Procedure, shortened: as §1
# ScMyo3 = molecular target: ScMyo3
# Procedure, shortened: as §1
# ScMyo5 = molecular target: ScMyo5
# Procedure, shortened: as §1
# ScNbp2 = molecular target: ScNbp2
# Procedure, shortened: as §1
# ScPex13 = molecular target: ScPex13
# Procedure, shortened: as §1
# ScRvs167 = molecular target: ScRvs167
# Procedure, shortened: as §1
# ScSho1 = molecular target: ScSho1
# Procedure, shortened: as §1
# ScSla1-D1-D2 = molecular target: ScSla1-D1-D2
# Procedure, shortened: as §1
# ScSla1-D3 = molecular target: ScSla1-D3
# Procedure, shortened: as §1
# SpAbp1-D1 = molecular target: SpAbp1-D1
# Procedure, shortened: as §1
# SpBbc1 = molecular target: SpBbc1
# Procedure, shortened: as §1
# SpBzz1-D1 = molecular target: SpBzz1-D1
# Procedure, shortened: as §1
binder,measurement,setting,value
FPPKRKPLLRPQRSD,SPOT peptide array binding signal intensity,AgAbp1,766
same,SPOT peptide array binding signal intensity,AgBbc1,332
same,SPOT peptide array binding signal intensity,AgBem1-D1,170
same,SPOT peptide array binding signal intensity,AgBzz1-D1,59
same,SPOT peptide array binding signal intensity,AgBzz1-D2,81
same,SPOT peptide array binding signal intensity,AgCyk3,3.5
same,SPOT peptide array binding signal intensity,AgFus1,303
same,SPOT peptide array binding signal intensity,AgHof1,156
same,SPOT peptide array binding signal intensity,AgHse1,294
same,SPOT peptide array binding signal intensity,AgLsb1,26.5
same,SPOT peptide array binding signal intensity,AgLsb4,33.5
same,SPOT peptide array binding signal intensity,AgMyo5,≤ 0
same,SPOT peptide array binding signal intensity,AgNbp2,590
same,SPOT peptide array binding signal intensity,AgRvs167,9
same,SPOT peptide array binding signal intensity,AgSho1,45
same,SPOT peptide array binding signal intensity,AgSla1-D1-D2,230
same,SPOT peptide array binding signal intensity,AgSla1-D3,5
same,SPOT peptide array binding signal intensity,CaAbp1-D1,1450
same,SPOT peptide array binding signal intensity,CaAbp1-D2,2460
same,SPOT peptide array binding signal intensity,CaBbc1,793
same,SPOT peptide array binding signal intensity,CaBem1-D1,934
same,SPOT peptide array binding signal intensity,CaBzz1-D1,257
same,SPOT peptide array binding signal intensity,CaBzz1-D2,135
same,SPOT peptide array binding signal intensity,CaCyk3,292
same,SPOT peptide array binding signal intensity,CaFus1,589
same,SPOT peptide array binding signal intensity,CaHof1,1.25
same,SPOT peptide array binding signal intensity,CaHse1,57.2
same,SPOT peptide array binding signal intensity,CaLsb1,≤ 0
same,SPOT peptide array binding signal intensity,CaLsb4,1020
same,SPOT peptide array binding signal intensity,CaMyo5,12
same,SPOT peptide array binding signal intensity,CaNbp2,371
same,SPOT peptide array binding signal intensity,CaRvs167,221
same,SPOT peptide array binding signal intensity,CaRvs167-3,18.5
same,SPOT peptide array binding signal intensity,CaSho1,245
same,SPOT peptide array binding signal intensity,CaSla1-D1-D2,872
same,SPOT peptide array binding signal intensity,CaSla1-D3,9.75
same,SPOT peptide array binding signal intensity,ScAbp1,598
same,SPOT peptide array binding signal intensity,ScBbc1,294
same,SPOT peptide array binding signal intensity,ScBem1-D1,87
same,SPOT peptide array binding signal intensity,ScBzz1-D1,10.5
same,SPOT peptide array binding signal intensity,ScBzz1-D2,50
same,SPOT peptide array binding signal intensity,ScCyk3,38
same,SPOT peptide array binding signal intensity,ScFus1,138
same,SPOT peptide array binding signal intensity,ScHof1,0.25
same,SPOT peptide array binding signal intensity,ScHse1,1190
same,SPOT peptide array binding signal intensity,ScLsb1,27.8
same,SPOT peptide array binding signal intensity,ScLsb2,30
same,SPOT peptide array binding signal intensity,ScLsb3,2030
same,SPOT peptide array binding signal intensity,ScLsb4,71
same,SPOT peptide array binding signal intensity,ScMyo3,7.75
same,SPOT peptide array binding signal intensity,ScMyo5,2.75
same,SPOT peptide array binding signal intensity,ScNbp2,761
same,SPOT peptide array binding signal intensity,ScPex13,52.5
same,SPOT peptide array binding signal intensity,ScRvs167,410
same,SPOT peptide array binding signal intensity,ScSho1,1040
same,SPOT peptide array binding signal intensity,ScSla1-D1-D2,1030
same,SPOT peptide array binding signal intensity,ScSla1-D3,16
same,SPOT peptide array binding signal intensity,SpAbp1-D1,874
same,SPOT peptide array binding signal intensity,SpBbc1,37
same,SPOT peptide array binding signal intensity,SpBzz1-D1,444
